# Compound activity (PubChem BioAssay)
# In the library only some 1.6% were active in any assay of this set; here they are far more common.
# BH1578 lux ind: induces V. cholerae light production without autoinducers; V. cholerae BH1578 lux reporter, luminescence, 6 h; AID 588436; hit rate 0.16% among 350,000; activation, % at 18.7 µM; in the data active = activation mostly above about 9.7%, no sharp cut-off; inconclusive = no clear call, values can overlap the other calls; inactive = mostly below about 3.7%
# PfHsp40 rescue: rescue of PfHsp40-mediated yeast toxicity | S. cerevisiae expressing PfHsp40, growth rescue, ATP luminescence | growth rescue, % at 12.5 µM | hit rate 0.68% among 340,000; in the data active = growth rescue above about 28%, passing the limit was not always enough; inconclusive = no clear call, values can overlap the other calls;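 note: yeast W303a lacking pdr1 and pdr3 grown in galactose medium; growth measured after three days at 30 °C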
# PrPC surface inh: reduces human prion protein on the cell surface; AID 720596; hit rate 0.43% among 370,000; P04156; cell surface PrPC, TR-FRET read-out; inhibition, % at 13.8 µM; in the data active = inhibition above about 24%
# PriA SSB inh: blocks PriA binding to SSB C-terminal tail | AlphaScreen SSBct-PriA binding, biotinylated peptide | inhibition, % at 33 µM | hit rate 0.6% among 430,000; in the data active = inhibition mostly above about 37%, no sharp cut-off; inactive = mostly below about 20%
# 3CLpro inhibitor: SARS-CoV 3CLpro protease inhibition; AID 1706; recombinant SARS-CoV 3CLpro, quenched FRET peptide cleavage; inhibition, % at 6 µM; hit rate 0.14% among 290,000; in the data active = inhibition above about 12%
# PrP 5UTR inh: suppresses PrP 5' UTR mRNA reporter expression. inhibition, % (no concentration beside the values). hit rate 0.35% among 340,000. cell-based PrP 5' UTR mRNA reporter, plate reader. AID 488862; in the data active = inhibition above about 52%
# Hits are given with their value; n = inactive; u = inconclusive; x = not tested or not shown; ! = a repeat was not active.
SMILES,BH1578 lux ind,PfHsp40 rescue,PrPC surface inh,PriA SSB inh,3CLpro inhibitor,PrP 5UTR inh
Oc1c(Cl)cc(CN2CCOCC2)c2cccnc12,n,u,n,115,x,n
O=C(OC(c1ccccc1)c1nccc2ccccc12)c1cc([N+](=O)[O-])cc([N+](=O)[O-])c1 (configuration not stated),n,n,n,51.7,n,n
Cc1c(C(=O)Oc2cccc3ccccc23)cnn1-c1ccccc1,n,34,n,n,n,n
CN(Cc1ccccc1)c1oc(COc2ccccc2F)nc1C#N,n,n,n,51.1,n,n
Cc1cc(NC(=O)c2ccno2)n(C(C)C)n1,x,x,x,n,x,x
CC1(Cc2ccccc2OC(F)(F)F)C(=O)Nc2ccc(S(=O)(=O)NC3CCCCC3)cc21 (configuration not stated),n,x,n,x,x,x
O=C(CSc1nc2ccccc2o1)N1Cc2cnc(N3CCOCC3)nc2C1,x,x,x,n,x,x
COCC(=O)N1CCCc2ccc(NC(=O)c3cc(Br)cs3)cc21,x,x,x,n,x,x
O=C(NC=NOCc1cccc(C(F)(F)F)c1)N1OC[C@@H]2COc3ccc4ccccc4c3[C@@H]21,x,x,x,45,x,x
Cc1ccccc1C(=O)Nc1sc(C)c(C)c1C(=O)c1ccccc1,n,n,n,n,n,n
CCC(=O)c1ccc(OCC(O)CNCCc2ccc(Cl)cc2)cc1 (configuration not stated),n,x,n,40.0,n,n
O=C(Cc1cccs1)N(Cc1cccs1)C1(C(=O)NC2CCCC2)CCCCC1,n,n,n,n,n,n
O=S(=O)(c1ccc(Cl)cc1)N1CCC2(CC1)OCCN2S(=O)(=O)c1cccs1,n,54.5,n,n,x,n
O=C(c1cnn2ccccc12)N1CCN(S(=O)(=O)c2ccccc2F)CC1,x,x,x,n,x,x
CC(C)Cc1nc(SCc2cccnc2)c2c(=O)n(C)c(=O)n(C)c2n1,n,32.9,n,n,n,n
Cc1ccc(O)c(N=Nc2ccc(S(=O)(=O)N3CCOCC3)cc2)c1,n,n,n,39,n,n
CCn1c(=O)c(-c2ccccc2)c(O)c2ccccc21,n,n,n,n,n,n
CC(=O)N(Cc1ccco1)c1nc2ccc(Cl)cc2s1,x,x,x,n,x,x
O=C(Cc1csc2nc(-c3ccc(Cl)cc3)cn12)NC1CCCCCC1,x,x,x,n,x,x
COc1ccc(S(=O)(=O)C2CN(C(=O)C(C)(C)Oc3ccc(Cl)cc3)C2)cc1,x,x,x,n,x,x
O=C(N/N=C/c1coc2ccccc2c1=O)c1cc(Br)ccc1O,n,89.3,n,x,n,n
O=C(Nc1nnc(Cc2cccs2)o1)c1ccccc1,x,x,x,n,x,x
CC(=O)N1CCN(C(=S)c2ccc(Cl)cc2)CC1,n,n,n,n,n,n
CC(=NNC(=S)N1CC2CCC(CC2)C1)c1nccs1,n,126.3,n,57.1,x,n
NC1=NC[C@H](c2ccccc2)N1CCCCC1CCCCC1,n,n,n,n,x,n
SMILES,BH1578 lux ind,PfHsp40 rescue,PrPC surface inh,PriA SSB inh,3CLpro inhibitor,PrP 5UTR inh
O=C(O)C(=Cc1ccncc1)c1cccc2ccccc12,n,x,n,x,x,x
CC(C)(C)C(=O)NCCn1ccnc1-c1cccnc1,x,x,x,n,x,x
O=C(Nc1nc(-c2ccccn2)cs1)c1ccc(C(=O)c2ccccc2)cc1,x,x,x,n,x,x
CCOC(=O)c1c(NC(=O)c2noc(C)c2[N+](=O)[O-])sc(C(C)=O)c1C,n,n,n,59,n,n
Cc1ccc(CC(=O)Nc2nnc(-c3ccco3)o2)c(C)c1,x,x,x,41.0,x,x
CCN(CC)C(=O)CC(c1ccc(N(C)C)cc1)c1c(OC)cc(OC)c2c(-c3ccccc3)cc(=O)oc12 (configuration not stated),n,n,n,47.8,x,n
CCCC(=O)NC(c1ccc(N(C)C)cc1)c1ccc2cccnc2c1O (configuration not stated),n,409.8,n,n,n,n
Cc1ccc(NC(=O)C(C)N2C(=O)C3C4CC(C(Br)C4Br)C3C2=O)cc1 (configuration not stated),38,n,n,n,n,n
Cc1ccc(C(=O)CC(=O)c2ccc(C(C)(C)C)cc2)cc1,n,36.3,n,n,n,n
CSc1ccc(Cc2nnc(NC(=O)C34CC5CC(CC(C5)C3)C4)o2)cc1,x,x,x,n,x,x
Cc1cc(C)c2c(c1)c(-c1ccccc1)c(-c1ccccc1)n2C[C@@H](O)CNC1CCCC1,x,x,x,45,x,x
CC(=NO)C1CCC2C3CCC4=CC(=NO)CCC4(C)C3C(O)CC12C (configuration not stated),17,n,n,n,x,n
N#Cc1nc(COc2ccc(-c3ccccc3)cc2)oc1N1CCCC1,x,x,x,54,x,x
O=[N+]([O-])c1ccc(C=Nn2c(CO)nc3ccccc32)s1,x,x,x,n,x,x
CCCCCCCCCn1c2c(c(=N)c3c1CCC3)CCCC2,n,n,x,n,n,n
CCOc1ccc(/C=C2\SC(=S)N(CCCC(=O)NCCCN3CCOCC3)C2=O)cc1,n,n,n,n,n,81
O=C(Nc1nnc(-c2ccccc2)s1)c1cc(S(=O)(=O)N2CCOCC2)c(Cl)cc1Cl,n,n,n,n,n,n
CCCCC#Cc1ccccc1COC[B-](F)(F)F,x,x,29.5,x,x,x
COCC(=O)N1CCCc2ccc(NC(=O)Cc3ccsc3)cc21,x,x,x,35.0,x,x
CSc1ccccc1C(=O)NCCC(O)c1cc2ccccc2o1 (configuration not stated),x,x,x,n,x,x
Cc1c(C(=O)Nc2ccc(S(=O)(=O)Nc3ncccn3)cc2)oc2ccc(Cl)cc12,n,n,n,n,n,n
CN(C)CCCN(C(=O)c1ccc(Br)cc1)c1nc2ccc(Cl)cc2s1,x,x,x,n,x,x
CC(C)c1ccc(OCCCCN2CCCCC2)cc1,n,n,n,n,n,n
O=C(Nc1ccc2sccc2c1)c1ccc([N+](=O)[O-])s1,x,x,x,46.0,x,x
Cc1cnccc1[N+](=O)[O-],x,x,x,n,x,x
SMILES,BH1578 lux ind,PfHsp40 rescue,PrPC surface inh,PriA SSB inh,3CLpro inhibitor,PrP 5UTR inh
Cc1ccc(C(=O)N2CCN(c3ccc(NC(=O)c4cccnc4)cc3)CC2)cc1,n,n,n,n,n,n
O=[N+]([O-])c1ccc(O)c2ncccc12,n,u,n,133.0,n,n
Cn1c(=O)c(-c2cc(=O)[nH][nH]2)c(O)c2ccccc21,n,47.1,n,n,n,n
O=C(NCc1cccc(CNC(=O)C(=O)NCC2CCCO2)c1)C(=O)NCC1CCCO1 (configuration not stated),227.4,n,n,n,n,n
CCCN(CCC)S(=O)(=O)c1ccc(C(=O)NCc2n[nH]c(=S)n2-c2ccc(Cl)c(Cl)c2)cc1,n,n,n,45!,n,n
Cn1nc(C(=O)Nc2nc(-c3ccccn3)cs2)ccc1=O,x,x,x,n,x,x
COCCn1nnn(-c2ccc(NC(=O)Nc3cccs3)cc2)c1=O,x,x,x,n,x,x
Cc1ccccc1Oc1nc(-c2ccccn2)nc2ccccc12,n,244.6,n,n,n,n
CC(C)(C)c1cc[n+](C(C(=S)NC2CC2)=C([O-])c2ccc(Cl)s2)cc1,x,x,x,n,x,x
O=C(CCc1c(F)cccc1Cl)N1CC(n2ccnn2)C1,x,x,x,n,x,x
CON=Cc1ccc(N2CCCC2)c([N+](=O)[O-])c1,x,x,x,39,x,x
CCOC(=O)c1cc(NC(=O)C2C3CCC(O3)C2C(=O)O)cc(C(=O)OCC)c1 (configuration not stated),n,n,n,53.0,n,n
